Data published in PubChem BioAssay (NCI).
This is part of a sample that, as a whole, favours compounds with a hit. Of some 83,000 tested, about 20% had one in any assay.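 Negative percent growth values reflect cell death: -40 means 40% of the cells present at the start died, and -100 means all died.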 Calls of active or inactive are those of the source. How the source made its calls: active means growth percent below 10; inactive means the rest.

Legend:
Assay in all cases: NCI-60 one-dose screen, 48 h (100 = growth as untreated, 0 = no growth, -100 = all killed)
Conditions in all cases: 10 µM unless noted
NCI-H23 lung = test system: NCI-H23 lung
NCI-H226 lung = test system: NCI-H226 lung
NCI-H322M lung = test system: NCI-H322M lung
HOP-62 NSCLC = test system: HOP-62 NSCLC
NCI-H460 lung = test system: NCI-H460 lung
HOP-92 NSCLC = test system: HOP-92 NSCLC
NCI-H522 lung = test system: NCI-H522 lung
A549/ATCC NSCLC = test system: A549/ATCC NSCLC
786-0 renal = test system: 786-0 renal
COLO 205 colon = test system: COLO 205 colon

Measured: growth

COCN1CCC2N(COC)CCC3N(COC)CCC1N23 (stereo not given)
inactive: NCI-H23 lung 105% | NCI-H226 lung 111% | NCI-H322M lung 124% | HOP-62 NSCLC 107% | NCI-H460 lung 109% | HOP-92 NSCLC 96.3% | NCI-H522 lung 107% | A549/ATCC NSCLC 97.1% | 786-0 renal 109% | COLO 205 colon 94.7%

C=C(C)[C@@H]1CC[C@]2(C(=O)NC3CCCCC3)CC[C@]3(C)[C@H](CC[C@@H]4[C@@]5(C)CCC(=O)C(C)(C)[C@@H]5CC[C@]43C)[C@@H]12
inactive: NCI-H23 lung 88.7% | NCI-H226 lung 74.6% | NCI-H322M lung 91.9% | HOP-62 NSCLC 97.7% | NCI-H460 lung 98.3% | HOP-92 NSCLC 81.5% | NCI-H522 lung 86.9% | A549/ATCC NSCLC 85.6% | 786-0 renal 85.7% | COLO 205 colon 103%

COc1ccc2[nH]c(O)c(/C=c3/cc4c(c(-c5ccc(F)c(OC)c5)n3)=Nc3ccccc3-4)c2c1
active: NCI-H460 lung -21.9% | 786-0 renal -59%
inactive: NCI-H23 lung 61.1% | NCI-H226 lung 90.7% | NCI-H322M lung 89.1% | HOP-62 NSCLC 88.6% | HOP-92 NSCLC 57.5% | NCI-H522 lung 67% | A549/ATCC NSCLC 52.8% | COLO 205 colon 84.8%

Cc1cc(N2CCCC2)nc(NCc2cc(Nc3ccnc4cc(Cl)ccc34)ccc2F)n1
inactive: NCI-H226 lung 24.8%
active: NCI-H23 lung -27.8% | NCI-H322M lung -27.6% | HOP-62 NSCLC -69.2% | NCI-H460 lung -71.5% | HOP-92 NSCLC -14% | NCI-H522 lung -50.3% | A549/ATCC NSCLC -13.1% | 786-0 renal -92.7% | COLO 205 colon -82.2%

CCCCCCCCCOc1c(OC)cc(C2CC(=O)Nc3c2c(C)nn3-c2nc3ccccc3[nH]2)cc1OC (stereo not given)
active: NCI-H23 lung -50% | NCI-H226 lung -61.6% | NCI-H322M lung -58.1% | HOP-62 NSCLC -32.9% | NCI-H460 lung -23.4% | HOP-92 NSCLC -23.4% | NCI-H522 lung -65.2% | A549/ATCC NSCLC -56% | 786-0 renal -70.7% | COLO 205 colon 3.77%

NS(=O)(=O)c1cnccc1Oc1cccc2cccnc12
inactive: NCI-H23 lung 90.9% | NCI-H226 lung 97.3% | NCI-H322M lung 99.6% | HOP-62 NSCLC 86.8% | NCI-H460 lung 108% | HOP-92 NSCLC 78.4% | NCI-H522 lung 95.7% | A549/ATCC NSCLC 94.6% | 786-0 renal 97.7% | COLO 205 colon 103%

COc1ccc(-c2nc(SCCC(C)C)nc(N/N=C\c3cccc([N+](=O)[O-])c3)c2C#N)cc1
inactive: NCI-H23 lung 28.7% | NCI-H226 lung 44.5% | NCI-H322M lung 45.6% | HOP-62 NSCLC 17.7% | NCI-H460 lung 13.3% | HOP-92 NSCLC 50.9% | NCI-H522 lung 29.8% | A549/ATCC NSCLC 11.7% | 786-0 renal 15.3% | COLO 205 colon 42%

N#C/C(=C\c1ccc(-c2ccccc2F)o1)c1nc(-c2ccco2)cs1
inactive: NCI-H23 lung 85.5% | NCI-H226 lung 80.9% | NCI-H322M lung 94.1% | HOP-62 NSCLC 89% | NCI-H460 lung 95.1% | HOP-92 NSCLC 85.7% | NCI-H522 lung 81.5% | A549/ATCC NSCLC 99.1% | 786-0 renal 104% | COLO 205 colon 99.6%

CC1=NOC(=O)/C1=C\c1ccc(O)cc1
inactive: NCI-H23 lung 102% | NCI-H226 lung 108% | NCI-H322M lung 95.2% | HOP-62 NSCLC 99.5% | NCI-H460 lung 109% | HOP-92 NSCLC 101% | NCI-H522 lung 97.5% | A549/ATCC NSCLC 97.4% | 786-0 renal 101% | COLO 205 colon 109%

O=c1[nH]c2ccccc2n1C1CCN(CCOc2ccccc2)CC1
inactive: NCI-H23 lung 93% | NCI-H226 lung 78.9% | NCI-H322M lung 98.8% | HOP-62 NSCLC 96.7% | NCI-H460 lung 94% | HOP-92 NSCLC 37.1% | NCI-H522 lung 76.3% | 786-0 renal 100% | COLO 205 colon 94.3%
active: A549/ATCC NSCLC -22.6%

CC(C)(C)n1cc(-c2ccnc(NCCCNS(=O)(=O)c3ccccc3)c2)c(-c2ccccc2)n1
inactive: NCI-H23 lung 76.9% | NCI-H226 lung 82.5% | NCI-H322M lung 88.9% | HOP-62 NSCLC 90.7% | NCI-H460 lung 78.9% | HOP-92 NSCLC 24.5% | NCI-H522 lung 74.6% | A549/ATCC NSCLC 63.5% | 786-0 renal 56.4% | COLO 205 colon 57.4%

COc1cccc(-c2nc3sccn3c2-c2ccnc(NCCNS(=O)(=O)c3ccc(C(F)(F)F)cc3)c2)c1
inactive: NCI-H23 lung 53.7% | NCI-H226 lung 34.8% | NCI-H322M lung 72.3% | HOP-62 NSCLC 62% | NCI-H460 lung 35.6% | HOP-92 NSCLC 34.4% | NCI-H522 lung 55.7% | A549/ATCC NSCLC 38.1% | 786-0 renal 51.6% | COLO 205 colon 28.5%

N#Cc1c(-c2cccc(Cl)c2)cc(-c2cccc(Cl)c2)[nH]c1=O
inactive: NCI-H23 lung 79.8% | NCI-H226 lung 94% | NCI-H322M lung 87.2% | HOP-62 NSCLC 71.3% | NCI-H460 lung 77.1% | HOP-92 NSCLC 44% | NCI-H522 lung 64.4% | A549/ATCC NSCLC 61.9% | 786-0 renal 87.6% | COLO 205 colon 108%

CC/C=C\C[C@H](O)C/C=C1/C(=O)C=C[C@@H]1C/C=C\CCCCO
inactive: NCI-H23 lung 60.9% | NCI-H322M lung 50.8% | HOP-92 NSCLC 48.8%
active: NCI-H226 lung -23.9% | HOP-62 NSCLC 6.06% | NCI-H460 lung 0.172% | NCI-H522 lung -40.2% | A549/ATCC NSCLC 5.55% | 786-0 renal -49.6% | COLO 205 colon -34.3%

Cn1c(-c2c(N)n(Cc3ccc(C(F)(F)F)cc3)c3nc(C#N)c(C#N)nc23)nc2ccccc21
active: NCI-H23 lung 1.21% | NCI-H226 lung -1.51% | NCI-H322M lung -4.98% | NCI-H460 lung 4.01% | HOP-92 NSCLC -48% | NCI-H522 lung -3.31% | 786-0 renal 3.33% | COLO 205 colon -89.7%
inactive: HOP-62 NSCLC 21.3% | A549/ATCC NSCLC 12%

COc1ccc(-c2csc(C3=C(O)CN(C(C)C)C3=N)n2)cc1OC
inactive: NCI-H23 lung 101% | NCI-H226 lung 84.4% | NCI-H322M lung 91.6% | HOP-62 NSCLC 87% | NCI-H460 lung 120% | HOP-92 NSCLC 43% | NCI-H522 lung 89.1% | A549/ATCC NSCLC 88.7% | 786-0 renal 89.7% | COLO 205 colon 128%

O=C1/C(=C\c2c[nH]c3ccccc23)c2ccccc2N1c1c(Cl)cccc1Cl
active: NCI-H23 lung -80.1% | NCI-H460 lung -89.5% | HOP-92 NSCLC -13.7% | NCI-H522 lung -57.9% | A549/ATCC NSCLC 0.113% | 786-0 renal -37.7% | COLO 205 colon -100%
inactive: NCI-H226 lung 14.7% | NCI-H322M lung 18.8% | HOP-62 NSCLC 19.6%

COc1cc(/C=C/C(=O)c2c(C)nc3ccccc3c2C)ccc1OCCCN1CCN(C(=O)c2ccco2)CC1
inactive: NCI-H23 lung 58.1% | NCI-H226 lung 63.2% | NCI-H322M lung 91.8% | HOP-62 NSCLC 91.5% | NCI-H460 lung 98.2% | HOP-92 NSCLC 70% | NCI-H522 lung 57.7% | A549/ATCC NSCLC 79% | 786-0 renal 85.9% | COLO 205 colon 99.1%

COc1ccc(Cl)cc1NC(=O)C(Br)C(Br)C(=O)O (stereo not given)
inactive: NCI-H23 lung 67% | NCI-H226 lung 70.9% | NCI-H322M lung 61.5% | HOP-62 NSCLC 56.6% | NCI-H460 lung 111% | HOP-92 NSCLC 53.5% | A549/ATCC NSCLC 115% | 786-0 renal 102% | COLO 205 colon 105%
active: NCI-H522 lung -43.5%

CC(=O)OC1CCC2(C)C(=CC3C4CCC(=O)C4(C)CCC32)C1 (stereo not given)
inactive: NCI-H23 lung 102% | NCI-H226 lung 107% | NCI-H322M lung 113% | HOP-62 NSCLC 111% | NCI-H460 lung 108% | HOP-92 NSCLC 101% | NCI-H522 lung 96.9% | A549/ATCC NSCLC 101% | 786-0 renal 102% | COLO 205 colon 94%

NC(=O)c1ccc[n+]([C@@H]2O[C@H](COP(=O)([O-])OP(=O)(O)OC[C@H]3O[C@@H](n4cnc5c(N)ncnc54)[C@H](O)[C@@H]3O)[C@@H](O)[C@H]2O)c1
inactive: NCI-H23 lung 103% | NCI-H226 lung 117% | NCI-H322M lung 113% | HOP-62 NSCLC 108% | NCI-H460 lung 104% | HOP-92 NSCLC 111% | NCI-H522 lung 105% | A549/ATCC NSCLC 105% | 786-0 renal 103% | COLO 205 colon 113%

COc1cc(/C=N/n2c(CN3CCOCC3)nc3ccccc3c2=O)cc(OC)c1OC
inactive: NCI-H23 lung 98.9% | NCI-H226 lung 115% | NCI-H322M lung 90% | HOP-62 NSCLC 96.4% | NCI-H460 lung 109% | HOP-92 NSCLC 106% | NCI-H522 lung 97.9% | A549/ATCC NSCLC 92.3% | 786-0 renal 100% | COLO 205 colon 106%

COc1ccc2c(c1)C(=O)/C(=C/c1ccc(OCC(=O)Nc3nccs3)cc1)O2
inactive: NCI-H226 lung 94.1% | NCI-H322M lung 127% | HOP-62 NSCLC 106% | NCI-H460 lung 90.2% | A549/ATCC NSCLC 84.9% | COLO 205 colon 54.9%
active: NCI-H23 lung 2.06% | HOP-92 NSCLC -78.8% | NCI-H522 lung -61% | 786-0 renal -12.6%

O=C(N/N=C/c1ccncc1)c1ccc(C(F)(F)F)nc1Nc1cccc(C(F)(F)F)c1
inactive: NCI-H23 lung 21.4% | NCI-H226 lung 23.7% | HOP-62 NSCLC 13.3% | NCI-H460 lung 14.3% | A549/ATCC NSCLC 16.1%
active: NCI-H322M lung 8.36% | HOP-92 NSCLC 3.81% | NCI-H522 lung -9.51% | 786-0 renal -27.9% | COLO 205 colon -3.93%

CCOC(=O)c1c2ncccc2n2c(=O)n(-c3ccccc3C)nnc12
inactive: NCI-H23 lung 93.6% | NCI-H226 lung 97.4% | NCI-H322M lung 89.3% | HOP-62 NSCLC 78.6% | NCI-H460 lung 95% | HOP-92 NSCLC 128% | NCI-H522 lung 93.3% | A549/ATCC NSCLC 102% | 786-0 renal 98% | COLO 205 colon 108%

CN(C)CCNc1nc2ccccc2c2c1c1c(n2Cc2ccccc2)-c2ccccc2C1=O
active: NCI-H23 lung -74.8% | NCI-H226 lung -57.1% | NCI-H322M lung -79.5% | HOP-62 NSCLC -90.4% | NCI-H460 lung -98.6% | HOP-92 NSCLC -78.7% | NCI-H522 lung -69.2% | A549/ATCC NSCLC -73% | 786-0 renal -89.6% | COLO 205 colon -76.9%

C=C1C(=O)O[C@H]2[C@H]1CC/C(CNC(=O)/C=C/c1ccc(Cl)cc1Cl)=C\CC[C@@]1(C)O[C@@H]21
inactive: NCI-H226 lung 64.2% | NCI-H322M lung 73.9% | HOP-62 NSCLC 17.2% | A549/ATCC NSCLC 20.9%
active: NCI-H23 lung -61.2% | NCI-H460 lung 2.98% | HOP-92 NSCLC -50.8% | NCI-H522 lung -84.2% | 786-0 renal -77.1% | COLO 205 colon -65.5%
